For some assays here: Measured potencies and affinities stand elsewhere.
What was measured:
Parameters in all cases: scale not given: direction of the effect not stated beside the values
[1] = target: Protein translocase subunit SecA (Escherichia coli (strain K12)) (UniProt P10408); assay: Assay to Identify E. coli SecA ATPase Inhibitors; type: functional; conditions: 30 µM
[2] = target: T1, Ubiquitin-activating enzyme e1, putative (Leishmania donovani (strain BPK282A1)) (UniProt E9BSI1); assay: Leishmania donovani Ubiquitin Activating Enzyme (LdE1); type: functional; conditions: 30 µM
T1 sequence (whole entry): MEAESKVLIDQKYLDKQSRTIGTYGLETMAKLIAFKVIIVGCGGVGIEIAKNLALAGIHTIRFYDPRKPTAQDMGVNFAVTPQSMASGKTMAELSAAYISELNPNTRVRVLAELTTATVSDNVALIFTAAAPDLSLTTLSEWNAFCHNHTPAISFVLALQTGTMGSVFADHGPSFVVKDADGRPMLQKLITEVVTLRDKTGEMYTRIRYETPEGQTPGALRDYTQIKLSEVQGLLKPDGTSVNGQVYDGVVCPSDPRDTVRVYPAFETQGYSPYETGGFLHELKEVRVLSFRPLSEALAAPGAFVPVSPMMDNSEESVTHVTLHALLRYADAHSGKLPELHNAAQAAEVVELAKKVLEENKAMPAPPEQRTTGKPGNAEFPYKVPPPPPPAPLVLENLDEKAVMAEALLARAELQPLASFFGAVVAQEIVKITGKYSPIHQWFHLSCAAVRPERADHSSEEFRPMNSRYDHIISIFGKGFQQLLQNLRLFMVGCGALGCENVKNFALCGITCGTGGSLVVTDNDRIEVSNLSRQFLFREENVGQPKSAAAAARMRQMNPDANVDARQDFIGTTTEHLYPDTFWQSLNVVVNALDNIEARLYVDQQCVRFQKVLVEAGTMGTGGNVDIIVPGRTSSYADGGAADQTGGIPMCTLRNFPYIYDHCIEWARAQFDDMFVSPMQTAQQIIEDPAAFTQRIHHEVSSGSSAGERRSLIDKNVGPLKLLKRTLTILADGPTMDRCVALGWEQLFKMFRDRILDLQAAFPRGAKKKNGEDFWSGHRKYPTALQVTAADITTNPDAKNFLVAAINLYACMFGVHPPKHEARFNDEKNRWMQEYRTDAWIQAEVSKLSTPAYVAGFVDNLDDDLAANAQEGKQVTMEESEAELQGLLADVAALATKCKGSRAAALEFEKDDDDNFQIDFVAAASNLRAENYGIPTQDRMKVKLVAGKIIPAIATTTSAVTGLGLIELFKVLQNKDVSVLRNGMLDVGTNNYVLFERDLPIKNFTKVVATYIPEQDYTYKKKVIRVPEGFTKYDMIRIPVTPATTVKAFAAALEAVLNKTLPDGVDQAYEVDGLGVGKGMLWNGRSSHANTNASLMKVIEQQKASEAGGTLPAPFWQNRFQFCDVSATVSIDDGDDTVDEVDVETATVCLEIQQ

[3] = target: AMP-activated protein kinase, AMPK (Homo sapiens) (UniProt P54646+O43741+P54619+Q9UGJ0+Q9Y478+Q13131+Q9UGI9); assay: AMP-dependent Kinase enzyme assay. An in vitro enzyme assay that detects ADP turnover that is directly proportional to AMPK activity. This uses naive AMPK that is activated during the assay with MK-8722; type: functional; conditions: 30 µM
[4] = target: Sialic acid-binding Ig-like lectin 9 (Homo sapiens) (UniProt Q9Y336); assay: Hs-Siglec9 ALPHAscreen SOP 20170721; conditions: 10 µM
[5] = test system: Trypanosoma cruzi; assay: Trypanosoma cruzi phosphomannomutase and mannose-1-phosphate guanylyltransferase assay; type: functional; conditions: 10 µM
[6] = target: T2, Arginase-2, mitochondrial (Homo sapiens) (UniProt P78540); assay: in vitro enzyme assay to detect the production of urea directly proportional to the activity of Arginase II; type: functional; conditions: 33.3 µM; note: in the data most compounds retested in dose-response had high values
T2 sequence (whole entry): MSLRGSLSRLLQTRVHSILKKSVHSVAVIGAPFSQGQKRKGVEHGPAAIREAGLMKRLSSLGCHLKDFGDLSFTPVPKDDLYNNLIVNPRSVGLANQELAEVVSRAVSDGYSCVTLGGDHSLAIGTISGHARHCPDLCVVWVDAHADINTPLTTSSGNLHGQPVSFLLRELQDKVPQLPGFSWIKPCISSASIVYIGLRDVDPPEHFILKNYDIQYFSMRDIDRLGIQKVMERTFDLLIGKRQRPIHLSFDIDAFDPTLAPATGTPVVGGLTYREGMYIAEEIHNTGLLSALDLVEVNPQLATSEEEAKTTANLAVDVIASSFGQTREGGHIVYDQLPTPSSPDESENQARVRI

[7] = target: T3, Proteasome subunit beta (Trypanosoma cruzi) (UniProt O96673); assay: Trypanosoma cruzi proteasome chymotrypsin-like activity (TcProtChymo) assay.; note: in the data most compounds retested in dose-response had high values; type: functional; conditions: 9.37 µM
T3 sequence (whole entry): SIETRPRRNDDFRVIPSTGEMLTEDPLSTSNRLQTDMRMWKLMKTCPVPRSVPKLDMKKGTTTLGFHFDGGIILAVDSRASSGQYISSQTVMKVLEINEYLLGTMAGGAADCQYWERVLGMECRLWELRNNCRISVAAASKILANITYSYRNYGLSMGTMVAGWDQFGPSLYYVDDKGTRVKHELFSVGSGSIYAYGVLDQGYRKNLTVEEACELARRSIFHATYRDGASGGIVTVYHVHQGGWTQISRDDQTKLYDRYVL

[8] = species: Homo sapiens; assay: To identify inhibition of the IFN signalling (Jak-Stat) pathway via expression of an eGFP reporter gene under the control of an IFN-stimulated response element (ISRE) containing MxA promoter.; type: functional; conditions: 30 µM
[9] = target: T4, Tyrosyl-tRNA synthetase, putative (Trypanosoma cruzi (strain CL Brener)) (UniProt Q4DSP6); assay: Trypanosoma cruzi tyrosyl tRNA synthetase (TcYRS) _High Tyrosine SOP; type: functional; conditions: 30 µM; note: in the data most compounds retested in dose-response had high values
T4 sequence (whole entry): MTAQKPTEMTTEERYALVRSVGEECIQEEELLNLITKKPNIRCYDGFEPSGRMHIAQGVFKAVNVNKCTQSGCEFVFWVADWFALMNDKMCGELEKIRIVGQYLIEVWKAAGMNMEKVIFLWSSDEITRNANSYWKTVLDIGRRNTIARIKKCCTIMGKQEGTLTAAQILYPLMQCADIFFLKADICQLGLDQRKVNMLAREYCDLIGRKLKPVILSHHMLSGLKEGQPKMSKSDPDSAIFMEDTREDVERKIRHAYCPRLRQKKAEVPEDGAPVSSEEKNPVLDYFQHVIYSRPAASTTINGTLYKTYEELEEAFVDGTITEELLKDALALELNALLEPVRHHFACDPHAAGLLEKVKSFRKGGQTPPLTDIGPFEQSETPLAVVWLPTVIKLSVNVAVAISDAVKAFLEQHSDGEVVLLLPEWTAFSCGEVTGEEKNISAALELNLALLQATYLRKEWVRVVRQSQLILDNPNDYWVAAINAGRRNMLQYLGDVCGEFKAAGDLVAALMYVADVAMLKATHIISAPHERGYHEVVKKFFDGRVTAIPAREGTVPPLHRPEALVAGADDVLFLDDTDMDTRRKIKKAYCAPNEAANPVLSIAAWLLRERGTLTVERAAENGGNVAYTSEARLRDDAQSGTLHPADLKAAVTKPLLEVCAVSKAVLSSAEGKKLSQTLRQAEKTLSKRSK

[10] = target: T4, Tyrosyl-tRNA synthetase, putative (Trypanosoma cruzi (strain CL Brener)); assay: Trypanosoma cruzi tyrosyl tRNA synthetase (TcYRS) SOP; type: functional; conditions: 30 µM
[11] = target: Chromo domain-containing protein 1 (Saccharomyces cerevisiae (strain ATCC 204508 / S288c) (Baker's yeast)) (UniProt P32657); assay: ScCHD-1 Enzyme Inhibition Assay; type: functional; conditions: 30 µM; note: in the data most compounds retested in dose-response had high values
Chain of Chromo domain-containing protein 1 (Saccharomyces cerevisiae (strain ATCC 204508 / S288c) (Baker's yeast)) (P32657 whole entry, the tested form may be a part): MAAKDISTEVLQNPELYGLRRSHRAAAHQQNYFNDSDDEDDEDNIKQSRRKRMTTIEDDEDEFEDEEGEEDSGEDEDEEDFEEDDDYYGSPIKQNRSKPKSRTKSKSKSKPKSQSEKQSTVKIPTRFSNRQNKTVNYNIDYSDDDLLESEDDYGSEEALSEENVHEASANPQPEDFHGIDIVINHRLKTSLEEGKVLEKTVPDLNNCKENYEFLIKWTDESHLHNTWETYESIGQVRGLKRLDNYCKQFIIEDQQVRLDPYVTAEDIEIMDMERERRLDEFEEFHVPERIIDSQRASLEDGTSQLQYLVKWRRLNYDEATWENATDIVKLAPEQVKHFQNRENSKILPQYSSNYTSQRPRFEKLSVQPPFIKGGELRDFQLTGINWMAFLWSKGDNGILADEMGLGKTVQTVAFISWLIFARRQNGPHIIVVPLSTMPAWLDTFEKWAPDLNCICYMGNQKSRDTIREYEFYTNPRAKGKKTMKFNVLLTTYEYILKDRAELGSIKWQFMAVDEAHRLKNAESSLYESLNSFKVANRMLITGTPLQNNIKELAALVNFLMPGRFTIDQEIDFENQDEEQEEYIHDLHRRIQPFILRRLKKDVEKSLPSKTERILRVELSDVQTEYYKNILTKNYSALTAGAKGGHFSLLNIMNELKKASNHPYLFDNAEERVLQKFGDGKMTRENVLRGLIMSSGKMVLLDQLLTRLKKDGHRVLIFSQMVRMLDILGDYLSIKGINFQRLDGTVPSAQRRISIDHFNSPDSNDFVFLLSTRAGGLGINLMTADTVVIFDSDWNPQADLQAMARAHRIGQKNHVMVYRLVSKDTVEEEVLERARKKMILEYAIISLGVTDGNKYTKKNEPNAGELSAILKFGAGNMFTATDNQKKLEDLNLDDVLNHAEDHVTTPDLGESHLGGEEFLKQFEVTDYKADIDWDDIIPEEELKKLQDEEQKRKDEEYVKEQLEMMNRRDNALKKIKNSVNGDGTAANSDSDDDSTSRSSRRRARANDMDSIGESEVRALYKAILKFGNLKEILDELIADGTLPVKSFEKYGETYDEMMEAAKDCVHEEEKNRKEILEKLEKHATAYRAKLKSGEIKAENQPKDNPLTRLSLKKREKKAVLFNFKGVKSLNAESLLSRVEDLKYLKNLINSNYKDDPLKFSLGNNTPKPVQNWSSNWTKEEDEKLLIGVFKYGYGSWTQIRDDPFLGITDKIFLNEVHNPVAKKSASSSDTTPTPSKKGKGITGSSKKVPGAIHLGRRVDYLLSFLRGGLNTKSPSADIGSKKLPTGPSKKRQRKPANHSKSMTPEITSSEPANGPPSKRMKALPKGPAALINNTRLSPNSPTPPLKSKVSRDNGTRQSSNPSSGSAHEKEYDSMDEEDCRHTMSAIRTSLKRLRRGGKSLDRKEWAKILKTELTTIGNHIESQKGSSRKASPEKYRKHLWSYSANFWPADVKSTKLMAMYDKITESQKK

Chain of Protein translocase subunit SecA (Escherichia coli (strain K12)) (P10408 whole entry): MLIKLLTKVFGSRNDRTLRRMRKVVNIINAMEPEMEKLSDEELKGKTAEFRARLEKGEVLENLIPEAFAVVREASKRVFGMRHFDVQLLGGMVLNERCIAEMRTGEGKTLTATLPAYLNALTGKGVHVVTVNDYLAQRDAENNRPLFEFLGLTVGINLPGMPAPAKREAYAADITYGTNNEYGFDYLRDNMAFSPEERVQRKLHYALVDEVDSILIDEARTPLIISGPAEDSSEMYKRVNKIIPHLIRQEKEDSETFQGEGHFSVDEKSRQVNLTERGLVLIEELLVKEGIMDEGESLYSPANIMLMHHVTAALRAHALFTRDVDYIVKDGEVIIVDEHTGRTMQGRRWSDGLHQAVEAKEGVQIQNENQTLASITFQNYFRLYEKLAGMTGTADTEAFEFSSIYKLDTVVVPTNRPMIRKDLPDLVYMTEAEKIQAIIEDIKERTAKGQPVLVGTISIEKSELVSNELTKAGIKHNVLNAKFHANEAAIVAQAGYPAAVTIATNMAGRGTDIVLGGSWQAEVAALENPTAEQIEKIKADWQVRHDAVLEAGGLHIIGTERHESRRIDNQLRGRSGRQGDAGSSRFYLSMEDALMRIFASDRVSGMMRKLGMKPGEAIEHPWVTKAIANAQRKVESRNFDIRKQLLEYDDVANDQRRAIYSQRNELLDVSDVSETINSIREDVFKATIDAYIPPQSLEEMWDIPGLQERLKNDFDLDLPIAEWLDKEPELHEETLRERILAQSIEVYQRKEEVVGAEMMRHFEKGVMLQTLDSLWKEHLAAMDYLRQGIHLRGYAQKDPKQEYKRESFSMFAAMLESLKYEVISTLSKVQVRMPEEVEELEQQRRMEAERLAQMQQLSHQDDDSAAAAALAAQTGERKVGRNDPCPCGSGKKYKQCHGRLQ
Chain of Sialic acid-binding Ig-like lectin 9 (Homo sapiens) (Q9Y336 whole entry): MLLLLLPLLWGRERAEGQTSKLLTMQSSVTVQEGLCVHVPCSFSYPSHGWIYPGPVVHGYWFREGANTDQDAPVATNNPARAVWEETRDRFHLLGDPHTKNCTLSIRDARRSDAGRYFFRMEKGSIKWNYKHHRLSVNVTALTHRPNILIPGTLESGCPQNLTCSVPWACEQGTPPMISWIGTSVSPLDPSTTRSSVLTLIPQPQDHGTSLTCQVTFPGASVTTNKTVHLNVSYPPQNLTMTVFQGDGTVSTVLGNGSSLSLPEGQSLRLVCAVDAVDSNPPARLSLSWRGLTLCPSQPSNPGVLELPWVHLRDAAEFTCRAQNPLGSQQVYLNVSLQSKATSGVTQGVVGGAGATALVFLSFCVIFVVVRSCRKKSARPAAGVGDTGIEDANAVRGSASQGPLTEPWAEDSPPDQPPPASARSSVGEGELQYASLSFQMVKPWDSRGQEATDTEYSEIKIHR

Row | Structure (SMILES) | Percent Effect [1] [%] | Percent Effect [2] [%] | Percent Effect [3] [%] | Percent Effect [4] [%] | Percent Effect [5] [%] | Percent Effect [6] [%] | Percent Effect [7] [%] | Percent Effect [8] [%] | Percent Effect [9] [%] | Percent Effect [10] [%] | Percent Effect [11] [%]
1 | CC(C)C(NC(=O)NCCNc1ccccn1)c1cccs1 (centres undefined) | -6.06 | 18.2 | -14.7 | 6.36 | -0.187 | 4.98 | 10.8 | 8.29 | 9.71 | 26.8 | -7.99
2 | CCc1nccn1C1CCCN(C(=O)Cc2cn3ccccc3n2)C1 (centres undefined) | -4.36 | 8.86 | -1.52 | -5.05 | 3.18 | -1.5 | 13.2 | 17.9 | -1.04 | 10.1 | -29
3 | Cc1ccc(S(=O)(=O)NC(=O)c2cccc3c2OCCO3)c(C)c1 | -2.98 | -5.48 | 7.47 | -1.04 | -3.33 | 4.54 | 9.94 | 5.47 | -10.8 | -12.5 | -2.7
4 | CCN1CCC(NC(=O)CN2CCc3c(ncn3C)C2)CC1 | -4.55 | 6.33 | -3.84 | -0.206 | -3.59 | 6.24 | 9.43 | 10.1 | -7.29 | 0 | -5.67
